Assay results from published antibiotic growth screens (doi:10.1016/j.cell.2020.01.021).
The full ranking holds about 2,300 compounds; the median of “relative growth” is about 1, and the lowest 2% start at about 0.046. These entries were drawn from the full list.

System: E. coli BW25113
Assay: relative growth (fraction of control); higher = less inhibition
Details: 50 µM

Row | SMILES | relative growth
1 | CNCC(O)c1ccc(O)c(O)c1.O=C(O)C(O)C(O)C(=O)O (stereo not drawn) | 1.17
2 | CCOC(=O)C(CCc1ccccc1)NC(C)C(=O)N1CCCC1C(=O)O.O=C(O)C=CC(=O)O (stereo not drawn) | 1.07
3 | COCCCOc1cc(CC(CC(N)C(O)CC(C(=O)NCC(C)(C)C(N)=O)C(C)C)C(C)C)ccc1OC.O=C(O)C=CC(=O)O (stereo not drawn) | 0.978
4 | C#CCCCCCCCCCCCC(O)CC(O)CO.C=CCCCCCCCCCCCC(O)CC(O)CO (stereo not drawn) | 0.979
5 | COc1ccc(CN(CCN(C)C)c2ccccn2)cc1.O=C(O)C=CC(=O)O | 1.09
6 | CN1CCC(=C2c3ccccc3CCc3sccc32)CC1.O=C(O)CC(O)C(=O)O | 1.07
7 | CC(C)=CCCC(C)C1CCC2(C)C3=C(CCC12C)C1(C)CCC(O)C(C)(C)C1CC3 (stereo not drawn) | 0.918
8 | CCC1OC(=O)C(C)C(OC2CC(C)(OC)C(O)C(C)O2)C(C)C(OC2OC(C)CC(N(C)C)C2O)C(C)(O)CC(C)C(=O)C(C)C(O)C1(C)O (stereo not drawn) | 0.394
9 | C[N+]1(CCCCC[N+]2(C)CCCC2)CCCC1.O=C([O-])C(O)C(O)C(=O)O.O=C([O-])C(O)C(O)C(=O)O | 0.992
10 | OCC(O)C(O)C(O)CO (stereo not drawn) | 0.987
11 | CN(C)CCOC(C)(c1ccccc1)c1ccccn1.O=C(O)CCC(=O)O (stereo not drawn) | 0.787
12 | CN(C)CCC(c1ccccc1)c1ccccn1.O=C(O)C=CC(=O)O (stereo not drawn) | 0.966
13 | O=c1ccc2ccccc2o1 | 1.09
14 | CN(C)CCOC(c1ccc(Cl)cc1)c1ccccn1.O=C(O)C=CC(=O)O (stereo not drawn) | 0.986
15 | NC(CO)(CO)CO.O=C(c1ccccc1)c1ccc2n1CCC2C(=O)O (stereo not drawn) | 0.914
16 | CCN(CC)CCc1nc(-c2ccccc2)no1.O=C(O)CC(O)(CC(=O)O)C(=O)O | 0.968
17 | CC(C)NCC(O)COc1ccc(COCCOC(C)C)cc1.O=C(O)C=CC(=O)O (stereo not drawn) | 1.04
18 | CN1CCCC1CCOC(C)(c1ccccc1)c1ccc(Cl)cc1.O=C(O)C=CC(=O)O (stereo not drawn) | 1.01
19 | CN1CCCC1c1cccnc1.O=C(O)C(O)C(O)C(=O)O.O=C(O)C(O)C(O)C(=O)O (stereo not drawn) | 1.14
20 | C[N+](C)(C)CCO.Cn1c(=O)c2[n-]cnc2n(C)c1=O | 1.06
21 | CN(C)CCOc1ccc(C(=C(CCCl)c2ccccc2)c2ccccc2)cc1.O=C(O)CC(O)(CC(=O)O)C(=O)O | 0.722
22 | Cc1c(OCC(F)(F)F)ccnc1CS(=O)c1nc2ccccc2[nH]1 (stereo not drawn) | 1.01

Row | SMILES | relative growth
23 | NCC(O)c1ccc(O)c(O)c1.O=C(O)C(O)C(O)C(=O)O (stereo not drawn) | 1.12
24 | CN(C)CCC(c1ccc(Br)cc1)c1ccccn1.O=C(O)C=CC(=O)O (stereo not drawn) | 1.04
25 | COc1ccc2c3c1OC1CC(O)C=CC31CCN(C)C2 (stereo not drawn) | 0.936
26 | CN1CCCN=C1C=Cc1cccc(O)c1.O=C(O)c1cc2ccccc2c(Cc2c(O)c(C(=O)O)cc3ccccc23)c1O | 1.1
27 | C=C1C2CCC3(C)C(c4ccoc4)OC(=O)CC13OC1CC(O)C(C)(C)C(CC(=O)OC)C12C (stereo not drawn) [3alpha-HYDROXY-3-DEOXYANGOLENSIC ACID METHYL ESTER] | 1.03
28 | OCC(O)C(O)CO (stereo not drawn) | 0.882
29 | Cl.NC(=O)CCC(N)C(=O)O (stereo not drawn) | 1.03
30 | CCN(CCCc1ccccc1)CCCc1ccccc1.O=C(O)CC(O)(CC(=O)O)C(=O)O | 0.881
31 | CN(C)CC(c1ccc(O)cc1)C1(O)CCCCC1.O=C(O)CCC(=O)O (stereo not drawn) | 1.14
32 | CC1=C(C(=O)O)N2C(=O)C(NC(=O)C(N)c3ccccc3)C2SC1 (stereo not drawn) | 1.03
33 | O=C(O)C=CC(=O)O.OCCOCCN1CCN(C2=Nc3ccccc3Sc3ccccc32)CC1 | 0.3
34 | CC1CC2C3CCC4=CC(=O)C=CC4(C)C3(F)C(O)CC2(C)C1(O)C(=O)CO (stereo not drawn) | 0.933
35 | C1CCC(C(CC2CCCCN2)C2CCCCC2)CC1.O=C(O)C=CC(=O)O (stereo not drawn) | 0.52
36 | CCN1CCCC1CNC(=O)c1cc(S(N)(=O)=O)ccc1OC (stereo not drawn) | 1.04
37 | CC12CCC(CC1)C(C)(C)O2 | 1.06
38 | Cc1ccccc1C(OCCN(C)C)c1ccccc1.O=C(O)CC(O)(CC(=O)O)C(=O)O (stereo not drawn) | 1.01
39 | COCCCCC(=NOCCN)c1ccc(C(F)(F)F)cc1.O=C(O)C=CC(=O)O | 0.949
40 | Nc1nc(N)nc(-c2cc(Cl)ccc2Cl)n1.O=C(O)C=CC(=O)O | 1.04
41 | CC(N)C(O)c1cccc(O)c1.O=C(O)C(O)C(O)C(=O)O (stereo not drawn) | 0.957
42 | Cc1ccc(S(=O)(=O)O)cc1.NC1CCN(c2nc3c(cc2F)c(=O)c(C(=O)O)cn3-c2ccc(F)cc2F)C1.O (stereo not drawn) | 0.0925
43 | C=CC1=C(C)c2cc3[nH]c(cc4nc(cc5[nH]c(cc1n2)c(C)c5CCC(=O)O)C(CCC(=O)O)=C4C)c(C)c3C=C | 2.63
44 | CNC(C)C1CCC(N)C(OC2C(N)CC(N)C(OC3OCC(C)(O)C(NC)C3O)C2O)O1.O=S(=O)(O)O (stereo not drawn) | 0.786

Row | SMILES | relative growth
45 | Cc1cc(C=Cc2ccc3cc(N(C)C)ccc3[n+]2C)c(C)n1-c1ccccc1.O=C([O-])c1cc2ccccc2c(Cc2c(O)c(C(=O)O)cc3ccccc23)c1O | 0.996
46 | CC(C)Cc1ccc(C(C)C(=O)O)cc1 (stereo not drawn) | 0.933
47 | CCN(CC)C(=O)N1CCN(C)CC1.O=C(O)CC(O)(CC(=O)O)C(=O)O | 1.1
48 | O=C(O)c1cc2ccccc2c(Cc2c(O)c(C(=O)O)cc3ccccc23)c1O.OCCOCCN1CCN(C(c2ccccc2)c2ccc(Cl)cc2)CC1 | 1.17
49 | CC(CN(C)C)CN1c2ccccc2CCc2ccccc21.O=C(O)C=CC(=O)O (stereo not drawn) | 1.01
50 | CCCCCCCCCCCCCCCC(=O)NCCO | 1.06
51 | COC1C(C(=O)O)OC(C)C(O)C1O.COC1OC(C(=O)O)C(O)C(O)C1O (stereo not drawn) [ALGINIC ACID [Mol Wt ~200,000; monomers shown]] | 0.862
52 | CN1CCC(=C2c3ccccc3CC(=O)c3sccc32)CC1.O=C(O)C=CC(=O)O | 1.03
53 | C=CC1CN2CCC1CC2C(O)c1ccnc2ccc(OC)cc12.O=C(O)C(O)C(O)C(O)C(O)CO (stereo not drawn) | 0.949
54 | CC(=O)c1ccc2c(c1)N(CCCN(C)C)c1ccccc1S2.O=C(O)C=CC(=O)O | 0.983
55 | CC1OC(OC2C(O)CC(OC3C(O)CC(OC4CCC5(C)C(CCC6C5CC(O)C5(C)C(C7=CC(=O)OC7)CCC65O)C4)OC3C)OC2C)CC(O)C1O (stereo not drawn) | 1.13
56 | Cl.Cl.O=C(O)COCCN1CCN(C(c2ccccc2)c2ccc(Cl)cc2)CC1 (stereo not drawn) | 0.982
57 | C[N+](C)(C)CC(O)CC(=O)[O-] (stereo not drawn) | 0.989
58 | CCOC(=O)C1=C(COCCN)NC(C)=C(C(=O)OC)C1c1ccccc1Cl.O=S(=O)(O)c1ccccc1 (stereo not drawn) | 0.929
59 | COCCc1ccc(OCC(O)CNC(C)C)cc1.O=C(O)C(O)C(O)C(=O)O (stereo not drawn) | 1.17
60 | COC1C(O)C(O)C(O)C(O)C1O (stereo not drawn) | 0.97
61 | COc1cccc2c1C(=O)c1c(O)c3c(c(O)c1C2=O)CC(O)(C(=O)CO)CC3OC1CC(N)C(O)C(C)O1 (stereo not drawn) | 1.02
62 | Cn1c(=O)c2[nH]cnc2n(C)c1=O | 1.07
63 | CN1CCC(=C2c3ccccc3Sc3ccccc32)CC1.O=C(O)C=CC(=O)O | 0.967
64 | CC[N+](CC)(CC(=O)Nc1c(C)cccc1C)Cc1ccccc1.O=C([O-])c1ccccc1 | 1.01
65 | O=c1[nH]cc(F)c(=O)[nH]1 | 0.475
66 | COc1ccc(CC2c3cc(OC)c(OC)cc3CC[N+]2(C)CCC(=O)OCCCCCOC(=O)CC[N+]2(C)CCc3cc(OC)c(OC)cc3C2Cc2ccc(OC)c(OC)c2)cc1OC.O=S(=O)([O-])c1ccccc1.O=S(=O)([O-])c1ccccc1 (stereo not drawn) | 0.995

Row | SMILES | relative growth
67 | CCN(CC)CCOc1ccc(C(=C(Cl)c2ccccc2)c2ccccc2)cc1.O=C(O)CC(O)(CC(=O)O)C(=O)O | 0.86
68 | CCOC(=O)Nc1ccc(NCc2ccc(F)cc2)nc1N.O=C(O)C=CC(=O)O | 0.989
69 | Cc1cc2nc3c(=O)[nH]c(=O)nc-3n(CC(O)C(O)C(O)COP(=O)([O-])O)c2cc1C.[Na+] (stereo not drawn) | 0.981
70 | CCC(C)C1OC2(CCC1C)CC1CC(CC=C(C)C(OC3CC(OC)C(OC4CC(OC)C(O)C(C)O4)C(C)O3)C(C)C=CC=C3COC4C(O)C(C)=CC(C(=O)O1)C34O)O2 (stereo not drawn) | 0.874
71 | CN(C)CCOC(c1ccccc1)c1ccccc1.Cn1c(=O)c2[nH]c(Cl)nc2n(C)c1=O | 0.0491
72 | Cn1c(=O)cc(N2CCCC(N)C2)n(Cc2ccccc2C#N)c1=O.O=C(O)c1ccccc1 (stereo not drawn) | 1.05
73 | O.OCC(O)C(O)C(OC1OC(CO)C(O)C(O)C1O)C(O)CO (stereo not drawn) | 0.993
74 | CC12CCC3c4ccc(O)cc4CCC3C1CC(O)C2O (stereo not drawn) | 1.07
75 | CC(CN(C)C)CN1c2ccccc2Sc2ccccc21.O=C(O)C(O)C(O)C(=O)O (stereo not drawn) | 0.971
76 | CC(=O)NCC(=O)O.CC(=O)NCC(=O)O.N=C(N)c1ccc(N=NNc2ccc(C(=N)N)cc2)cc1 | 1.01
77 | CCOCC(O)COc1ccc(NC(=O)CC[S+](C)C)cc1.Cc1ccc(S(=O)(=O)[O-])cc1 (stereo not drawn) | 1.09
78 | O=C(O)CC(O)(CC(=O)O)C(=O)O | 1.02
79 | CN(CCOc1ccc(CC2SC(=O)NC2=O)cc1)c1ccccn1.O=C(O)C=CC(=O)O (stereo not drawn) | 0.921
80 | CC(C)C(=O)Oc1ccc(CO)cc1C(CCN(C(C)C)C(C)C)c1ccccc1.O=C(O)C=CC(=O)O (stereo not drawn) | 0.804
81 | C[n+]1cc2c3c(ccc2c2ccc4cc5c(cc4c21)OCO5)OCO3.[Cl-] | 0.639
82 | CC(CCC(=O)O)C1CCC2C3C(O)CC4CC(O)CCC4(C)C3CCC12C (stereo not drawn) | 0.976
83 | CCOCCn1c(N2CCCN(C)CC2)nc2ccccc21.O=C(O)C=CC(=O)O.O=C(O)C=CC(=O)O | 1.11
84 | NCC1OC(OC2C(N)CC(N)C(OC3OC(CO)C(O)C(N)C3O)C2O)C(O)C(O)C1O.O=S(=O)(O)O (stereo not drawn) | 0.935
85 | CC(C)(C)NCC(O)COc1nsnc1N1CCOCC1.O=C(O)C=CC(=O)O (stereo not drawn) | 0.974
86 | CCCc1nn(C)c2c(=O)[nH]c(-c3cc(S(=O)(=O)N4CCN(C)CC4)ccc3OCC)nc12.O=C(O)CC(O)(CC(=O)O)C(=O)O | 0.963
87 | C[N+](C)(CCOc1ccccc1)Cc1ccccc1.O=C([O-])c1cc2ccccc2cc1O | 0.93
88 | COc1cccc2c1C(=O)c1c(O)c3c(c(O)c1C2=O)CC(O)(C(=O)CO)CC3OC1CC(N)C(O)C(C)O1.Cl (stereo not drawn) | 1.02
